Among all 5,500 compounds or so, about 2,000 (36%) were called active. Not shown: some 18% with an inconclusive outcome. No stated cut-off is given here; in the data, active means normalized growth mostly below about 0.91 (no sharp cut-off); inconclusive means no clear call, values can overlap the other calls; inactive means mostly above about 0.92. Some of the results follow.
Assay: chemical genetic growth profiling, strain panel (AID 1159580);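 further: tested at 20 µM; growth read once vehicle control cultures reached saturation at 30 °C; 1 = growth at the plate median or of vehicle wells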
Conditions: S. cerevisiae deletion strains, growth OD
[1] = locus YDR150W, strain NUM1, stronger effect = lower value
[2] = locus YGR078C, strain PAC10, stronger effect = lower value
[3] = locus YHR030C, strain SLT2, stronger effect = lower value
[4] = locus YJL095W, strain BCK1, stronger effect = lower value
[5] = locus YMR263W, strain SAP30, stronger effect = lower value
[6] = locus YMR307W, strain GAS1, stronger effect = lower value
[7] = locus YNL153C, strain GIM3, stronger effect = lower value
[8] = locus YPL055C, strain LGE1, stronger effect = lower value
[9] = locus YHR079C, strain IRE1, stronger effect = lower value
[10] = locus YJR066W, strain TOR1, stronger effect = lower value
[11] = locus YLR113W, strain HOG1, stronger effect = lower value
[12] = locus YNL183C, strain NPR1, stronger effect = lower value
[13] = locus YOR231W, strain MKK1, stronger effect = lower value
[14] = locus YPL256C, strain CLN2, stronger effect = lower value
[15] = locus YAL040C, strain CLN3, stronger effect = lower value
[16] = locus YDR363W, strain ESC2, stronger effect = lower value
[17] = locus YER002W, strain NOP16, stronger effect = lower value
[18] = locus YNL128W, strain TEP1, stronger effect = lower value
[19] = locus YNL175C, strain NOP13, stronger effect = lower value
[20] = locus YNL197C, strain WHI3, stronger effect = lower value
[21] = locus YNL224C, strain SQS1, stronger effect = lower value
[22] = locus YOR083W, strain WHI5 (second series), stronger effect = lower value
[23] = locus YPL241C, strain CIN2, stronger effect = lower value

Measured: normalized growth

COc1ccc(-c2cc(=O)c3c(O)c(OC)c(OC)cc3o2)cc1O
active: locus YNL250W, strain rad50, stronger effect = lower value 0.89
inactive: locus YBR021W, strain FUR4, stronger effect = lower value 0.907 | locus YBR229C, strain ROT2, stronger effect = lower value 1.01 | locus YCL029C, strain bik1, stronger effect = lower value 0.937 | locus YDL035C, strain GPR1, stronger effect = lower value 0.929 | locus YDL074C, strain BRE1, stronger effect = lower value 0.878 | locus YDL101C, strain DUN1, stronger effect = lower value 0.997 | locus YDL134C, strain PPH21, stronger effect = lower value 1 | locus YDL185W, strain tfp1, stronger effect = lower value 0.96 | locus YDL192W, strain arf1, stronger effect = lower value 0.951 | locus YDR101C, strain arx1, stronger effect = lower value 0.926 | [1] 0.997 | locus YDR162C, strain NBP2, stronger effect = lower value 1 | locus YDR318W, strain mcm21, stronger effect = lower value 0.99 | locus YDR388W, stronger effect = lower value 0.99 | locus YDR502C, strain sam2, stronger effect = lower value 0.953 | locus YEL061C, strain CIN8, stronger effect = lower value 1 | locus YER110C, stronger effect = lower value 0.974 | locus YER155C, strain BEM2, stronger effect = lower value 1.01 | locus YER167W, strain BCK2, stronger effect = lower value 0.979 | locus YGL078C, strain dbp3, stronger effect = lower value 0.944 | locus YGL086W, strain mad1, stronger effect = lower value 0.935 | locus YGL248W, strain PDE1, stronger effect = lower value 0.993 | [2] 0.969 | locus YGR135W, strain pre9, stronger effect = lower value 0.971 | locus YGR229C, strain SMI1, stronger effect = lower value 0.893 | locus YGR252W, strain gcn5, stronger effect = lower value 0.994 | [3] 0.998 | locus YHR079C, strain IRE1 (second series), stronger effect = lower value 0.978 | locus YHR094C, strain hxt1, stronger effect = lower value 0.995 | locus YHR129C, strain ARP1, stronger effect = lower value 0.978 | locus YHR200W, strain rpn10, stronger effect = lower value 0.985 | locus YIL066C, strain RNR3, stronger effect = lower value 0.964 | locus YIL073C, strain SPO22, stronger effect = lower value 0.873 | locus YIL125W, strain kgd1, stronger effect = lower value 0.959 | locus YIR030C, strain dcg1, stronger effect = lower value 0.993 | [4] 0.991 | locus YJL134W, strain LCB3, stronger effect = lower value 0.998 | locus YJL168C, strain set2, stronger effect = lower value 0.993 | locus YJL187C, strain SWE1 (second series), stronger effect = lower value 0.952 | locus YJR043C, strain POL32, stronger effect = lower value 0.954 | locus YJR075W, strain HOC1, stronger effect = lower value 0.983 | locus YKL009W, strain mrt4, stronger effect = lower value 0.943 | locus YKL068W, stronger effect = lower value 0.969 | locus YKL085W, strain MDH1 (second series), stronger effect = lower value 0.985 | locus YKL085W, strain MDH1, stronger effect = lower value 0.985 | locus YKL190W, strain CNB1, stronger effect = lower value 1.01 | locus YKR001C, strain vps1, stronger effect = lower value 0.943 | locus YLR039C, strain RIC1, stronger effect = lower value 0.96 | locus YLR058C, strain SHM2, stronger effect = lower value 1 | locus YLR102C, strain apc9, stronger effect = lower value 0.988 | locus YLR262C, strain YPT6, stronger effect = lower value 0.989 | locus YLR268W, strain sec22, stronger effect = lower value 0.902 | locus YLR330W, strain CHS5, stronger effect = lower value 0.983 | locus YLR342W, strain FKS1 (second series), stronger effect = lower value 0.944 | locus YLR371W, strain rom2, stronger effect = lower value 0.985 | locus YLR418C, strain cdc73, stronger effect = lower value 0.928 | locus YML016C, strain PPZ1, stronger effect = lower value 1 | locus YML032C, strain rad52, stronger effect = lower value 0.971 | locus YML124C, strain tub3, stronger effect = lower value 0.998 | locus YMR078C, strain ctf18, stronger effect = lower value 0.988 | locus YMR223W, strain ubp8, stronger effect = lower value 0.99 | [5] 1.05 | [6] 0.998 | locus YNL067W, strain RPL9B, stronger effect = lower value 0.965 | [7] 0.969 | locus YNL233W, strain BNI4, stronger effect = lower value 0.928 | locus YNL271C, strain bni1, stronger effect = lower value 0.993 | locus YNL298W, strain CLA4, stronger effect = lower value 0.996 | locus YNL307C, strain MCK1, stronger effect = lower value 0.975 | locus YNR052C, strain pop2, stronger effect = lower value 0.973 | locus YOL012C, strain htz1 1.07 | locus YOL147C, strain pex11, stronger effect = lower value 0.97 | locus YOR061W, strain CKA2, stronger effect = lower value 0.98 | locus YOR069W, strain VPS5, stronger effect = lower value 0.999 | locus YOR136W, strain idh2, stronger effect = lower value 0.98 | locus YOR144C, strain elg1, stronger effect = lower value 0.991 | locus YOR184W, strain ser1, stronger effect = lower value 0.897 | locus YOR316C, strain cot1, stronger effect = lower value 0.991 | [8] 0.941 | locus YPR119W, strain clb2, stronger effect = lower value 0.995 | locus YPR141C, strain kar3, stronger effect = lower value 1 | locus YPR163C, strain tif3, stronger effect = lower value 0.992 | locus YPR167C, strain met16, stronger effect = lower value 0.991 | strain wtn01, stronger effect = lower value 0.92

COc1ccc(-c2cc(=O)c3c(O)c(OC)c(OC)c(OC)c3o2)cc1OC
active: locus YDR137W, strain rgp1, stronger effect = lower value 1.2 [resistant] | locus YMR058W, strain fet3, stronger effect = lower value 0.815
inactive: locus YAL021C, strain ccr4, stronger effect = lower value 0.997 | locus YAL026C, strain drs2, stronger effect = lower value 0.974 | locus YAL030W, strain snc1, stronger effect = lower value 0.995 | locus YBL061C, strain skt5, stronger effect = lower value 0.991 | locus YBR009C, strain hhf1, stronger effect = lower value 0.965 | locus YBR023C, strain chs3, stronger effect = lower value 1 | locus YBR171W, strain sec66, stronger effect = lower value 0.994 | locus YBR231C, strain swc5, stronger effect = lower value 0.976 | locus YBR279W, strain paf1, stronger effect = lower value 0.995 | locus YCL011C, strain gbp2, stronger effect = lower value 0.989 | locus YCL016C, strain dcc1, stronger effect = lower value 0.996 | locus YCL069W, strain vba3, stronger effect = lower value 1.01 | locus YCR088W, strain abp1, stronger effect = lower value 0.997 | locus YDL005C, strain med2, stronger effect = lower value 0.998 | locus YDL040C, strain nat1, stronger effect = lower value 1.02 | locus YDR001C, strain nth1, stronger effect = lower value 1 | locus YDR069C, strain doa4, stronger effect = lower value 0.972 | locus YDR159W, strain sac3, stronger effect = lower value 0.967 | locus YDR195W, strain ref2 1.03 | locus YDR297W, strain sur2, stronger effect = lower value 0.988 | locus YDR334W, strain swr1, stronger effect = lower value 1 | locus YDR335W, strain msn5, stronger effect = lower value 1 | locus YDR392W, strain spt3, stronger effect = lower value 0.867 | locus YEL003W, strain gim4, stronger effect = lower value 0.994 | locus YEL037C, strain rad23, stronger effect = lower value 0.997 | locus YEL061C, strain CIN8 (second series), stronger effect = lower value 1.02 | locus YER015W, strain faa2, stronger effect = lower value 0.989 | locus YER016W, strain bim1, stronger effect = lower value 1.04 | locus YER111C, strain swi4, stronger effect = lower value 0.987 | locus YER155C, strain BEM2 (second series), stronger effect = lower value 0.939 | locus YFR010W, strain ubp6, stronger effect = lower value 0.997 | locus YGL167C, strain pmr1, stronger effect = lower value 0.992 | locus YGL173C, strain kem1, stronger effect = lower value 0.991 | locus YGL227W, strain vid30, stronger effect = lower value 0.99 | locus YGL240W, strain doc1, stronger effect = lower value 0.983 | locus YGL253W, strain hxk2, stronger effect = lower value 0.951 | locus YHR013C, strain ard1, stronger effect = lower value 1.01 | locus YHR027C, strain rpn1, stronger effect = lower value 1 | [3] 0.961 | [9] 0.949 | locus YHR142W, strain chs7, stronger effect = lower value 0.953 | locus YJL092W, strain hpr5, stronger effect = lower value 1 | locus YJL095W, strain BCK1 (second series), stronger effect = lower value 0.992 | [4] 1.01 | locus YJL115W, strain asf1, stronger effect = lower value 0.996 | locus YJL129C, strain trk1, stronger effect = lower value 0.949 | locus YJL154C, strain vps35, stronger effect = lower value 0.998 | locus YJL164C, strain tpk1, stronger effect = lower value 0.995 | locus YJL166W, strain qcr8, stronger effect = lower value 0.974 | locus YJL187C, strain SWE1, stronger effect = lower value 0.989 | [10] 0.914 | locus YKL160W, strain elf1, stronger effect = lower value 0.994 | locus YKR026C, strain gcn3, stronger effect = lower value 0.995 | locus YKR091W, strain srl3, stronger effect = lower value 1.03 | locus YLL001W, strain dnm1, stronger effect = lower value 0.984 | locus YLL026W, stronger effect = lower value 0.998 | locus YLL041C, strain sdh2, stronger effect = lower value 1 | locus YLR027C, strain aat2, stronger effect = lower value 0.997 | [11] 1 | locus YLR221C, strain rsa3, stronger effect = lower value 0.943 | locus YLR258W, strain gsy2, stronger effect = lower value 1 | locus YLR262C, strain YPT6 (second series), stronger effect = lower value 0.985 | locus YLR320W, strain mms22, stronger effect = lower value 0.975 | locus YLR342W, strain FKS1, stronger effect = lower value 1 | locus YLR357W, strain rsc2, stronger effect = lower value 0.972 | locus YLR370C, strain arc18, stronger effect = lower value 0.986 | locus YLR384C, strain iki3, stronger effect = lower value 0.974 | locus YML120C, strain ndi1, stronger effect = lower value 0.989 | locus YMR125W, strain sto1, stronger effect = lower value 1.01 | locus YMR129W, stronger effect = lower value 1.01 | locus YMR205C, strain PFK2, stronger effect = lower value 1 | locus YMR231W, strain pep5, stronger effect = lower value 1 | locus YNL071W, strain lat1, stronger effect = lower value 0.994 | [12] 0.944 | locus YNL209W, strain ssb2, stronger effect = lower value 0.998 | locus YNL248C, strain rpa49, stronger effect = lower value 0.971 | locus YNL322C, strain KRE1 (second series), stronger effect = lower value 1 | locus YNR049C, strain mso1, stronger effect = lower value 1.01 | locus YOR001W, strain rrp6, stronger effect = lower value 0.94 | locus YOR070C, strain gyp1, stronger effect = lower value 0.978 | locus YOR080W, strain dia2, stronger effect = lower value 0.999 | locus YOR083W, strain WHI5, stronger effect = lower value 0.991 | locus YOR106W, strain vam3, stronger effect = lower value 0.954 | [13] 0.95 | locus YOR265W, strain rbl2, stronger effect = lower value 0.993 | locus YOR270C, strain vph1, stronger effect = lower value 0.962 | locus YOR290C, strain snf2, stronger effect = lower value 0.994 | locus YPL051W, strain arl3, stronger effect = lower value 0.947 | locus YPL078C, strain atp4, stronger effect = lower value 0.979 | locus YPL106C, strain sse1, stronger effect = lower value 0.953 | locus YPL240C, strain hsp82, stronger effect = lower value 1.03 | [14] 0.971

COc1ccc(-c2cc(=O)c3c(O)cc(OC)cc3o2)cc1
inactive: [3] 0.924 | [9] 0.925 | [4] 0.931 | [10] 0.874 | [11] 0.905 | [12] 0.887 | [13] 0.919 | [14] 0.94

CC(=O)O[C@]1(C(C)=O)CC[C@H]2[C@@H]3C=C(Cl)C4=CC(=O)[C@@H]5C[C@@H]5[C@]4(C)[C@H]3CC[C@@]21C
inactive: [15] 0.994 | [16] 0.976 | [17] 1.02 | [2] 0.985 | [5] 0.993 | [6] 0.975 | [18] 0.993 | [7] 1.05 | [19] 1.03 | [20] 0.966 | [21] 0.975 | locus YNL322C, strain KRE1, stronger effect = lower value 0.988 | [22] 0.979 | [8] 1 | [23] 1

Nc1nc2c(ncn2COC(CO)CO)c(=O)[nH]1
inactive: [15] 1.05 | locus YCL061C, strain MRC1 (second series), stronger effect = lower value 1.01 | [1] 1.01 | [16] 1.03 | [17] 1.01 | [2] 0.999 | [5] 1.01 | [6] 0.99 | [18] 0.992 | [19] 1.01 | [20] 1.01 | [21] 0.997 | [22] 1.03 | [23] 1.01
